Reference: the supplement of paper PMC10849652
About 8,800 targets were measured; listed, in parts, are those with a hit and a random draw of the rest. About 0.5% of all pairs of compound and target were hits.

Tests used:
Assay in all cases: log2 fold change, soluble protein after heating vs DMSO (PISA); higher = thermal stabilisation; K562 lysate, 10 uM; active = over 0.2 and 3.5 SD of the protein, either way, in both replicates (recomputed)
[1] = compound: CN1CC[C@H](c2c(O)cc(O)c3c(=O)cc(-c4ccccc4Cl)oc23)[C@H](O)C1 [alvocidib]
How it was run: (§1)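 A 30 min treatment with 10 μM compound was applied to crude K562 extract at 1 mg/mL protein in PBS pH 7.4 with 1 mM MgCl2. Heating for 3 min spanned 48°C-58°C, after which aliquots were pooled, adjusted to 0.5% NP-40 at 4°C and spun at 21,000xg for 90 min. TMTpro 16plex LC-MS/MS of the supernatant, with channel sums equalised, gave values recorded as log-two fold change in thermal stability against solvent controls, from duplicates.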

[2] = compound: CN1CCc2c(c3ccccc3n2Cc2ccc(C(=O)NO)cc2)C1 [Tubastatin A]
How it was run: as §1

[3] = compound: CNC(=O)C1=CC=CC=C1NC2=NC(=NC=C2Cl)NC3=C(C=C(C=C3)N4CCOCC4)OC
How it was run: as §1

[4] = compound: CNC(=O)c1ccc(Nc2ncc(C(F)(F)F)c(NCc3nccnc3N(C)S(C)(=O)=O)n2)cc1 [defactinib]
How it was run: as §1

[5] = compound: CNc1nc(-c2ccc3c(N)n[nH]c3c2)cc(N2C[C@@H](C(=O)NC3CCCCC3)CC[C@H]2C)n1
How it was run: as §1

[6] = compound: COC(=O)N[C@@H](C)CNc1nccc(-c2cn(C(C)C)nc2-c2cc(Cl)cc(NS(C)(=O)=O)c2F)n1 [encorafenib]
How it was run: as §1

[7] = compound: COC(=O)[C@H](CCSC)NC(=O)C1=C(C=C(C=C1)NC[C@H](CS)N)C2=CC=CC=C2
How it was run: as §1

[8] = compound: COc1cc(Nc2ncc3c(n2)-c2ccc(Cl)cc2C(c2c(F)cccc2OC)=NC3)ccc1C(=O)O [alisertib]
How it was run: as §1

[9] = compound: COc1cc2nc(-c3cc(F)ccc3O)nc(N[C@@H]3CNC[C@H]3C(C)(C)O)c2cc1OC
How it was run: as §1

[10] = compound: COc1cc2ncnc(Nc3ccc(F)c(Cl)c3)c2cc1OCCCN1CCOCC1 [gefitinib]
How it was run: as §1

[11] = compound: CS(=O)(=O)CCNCc1ccc(-c2ccc3ncnc(Nc4ccc(OCc5cccc(F)c5)c(Cl)c4)c3c2)o1 [lapatinib]
How it was run: as §1

[12] = compound: CS(=O)(=O)N1CCN(Cc2cc3nc(-c4cccc5[nH]ncc45)nc(N4CCOCC4)c3s2)CC1 [pictilisib]
How it was run: as §1

[13] = compound: C[C@@H](Oc1cc(-c2cnn(C3CCNCC3)c2)cnc1N)c1c(Cl)ccc(F)c1Cl [crizotinib]
How it was run: as §1

[14] = compound: C[C@H](C1=CC=C(C=C1)C(=O)NC2=C3C=CNC3=NC=C2)N
How it was run: as §1

[15] = compound: C[C@H](Nc1ncnc2nc[nH]c12)c1cc2cccc(Cl)c2c(=O)n1-c1ccccc1 [duvelisib]
How it was run: as §1

[16] = compound: Cc1cc(Nc2cc(CN3CCOCC3)c3nc(C)c(Cc4ccc(Cl)cc4F)n3n2)n[nH]1 [gandotinib]
How it was run: as §1

[17] = compound: Cc1cc(Nc2cc(N3CCN(C)CC3)nc(Sc3ccc(NC(=O)C4CC4)cc3)n2)n[nH]1 [tozasertib]
How it was run: as §1

[18] = compound: Cc1ccc(-n2nc(C(C)(C)C)cc2NC(=O)Nc2ccc(OCCN3CCOCC3)c3ccccc23)cc1 [doramapimod]
How it was run: as §1

[19] = compound: Cc1ccc(NC(=O)c2ccc(CN3CC[C@H](N(C)C)C3)c(C(F)(F)F)c2)cc1Nc1nccc(-c2cncnc2)n1 [bafetinib]
How it was run: as §1

[20] = compound: Cc1cccc(CC(=O)N2CCc3c2ccc(-c2cn(C)c4ncnc(N)c24)c3F)n1
How it was run: as §1

Measured: log2 fold change

CKAP2 (UniProt Q8WWK9)
inactive: [1] -0.059 | [2] -0.009 | [3] 0.071 | [4] -0.075 | [5] 0.028 | [6] 0.097 | [7] -0.092 | [8] -0.044 | [9] 0.049 | [10] 0.06 | [11] -0.004 | [12] -0.02 | [13] -0.027 | [14] 0.064 | [15] 0.016 | [16] 0.016 | [17] 0.034 | [18] -0.001 | [19] 0.019 | [20] -0.009

CLUH, A0A494C0R8
active: [14] 0.557
inactive: [1] 0.076 | [2] -0.08 | [3] -0.015 | [4] -0.184 | [5] -0.049 | [6] -0.089 | [7] 0.054 | [8] -0.05 | [9] 0.005 | [10] 0.138 | [11] -0.052 | [13] -0.019 | [15] 0.154 | [16] -0.108 | [17] -0.025 | [18] -0.026 | [19] -0.091 | [20] -0.14

CUX1 isoform 2 (UniProt Q13948)
inactive: [1] -0.035 | [2] 0.016 | [3] 0.033 | [4] 0.085 | [5] -0.028 | [6] 0.067 | [7] -0.022 | [9] 0.071 | [11] -0.168 | [13] -0.073 | [14] 0.104 | [15] 0.014 | [16] 0.041 | [17] 0.057 | [18] -0.12 | [20] -0.089

COX7B (UniProt P24311)
UniProt P24311, sequence (P24311 whole entry, looked up): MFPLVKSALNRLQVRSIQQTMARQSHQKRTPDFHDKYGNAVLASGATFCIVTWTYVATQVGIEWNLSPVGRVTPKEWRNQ
inactive: [1] 0.013 | [2] 0.02 | [3] 0.112 | [4] 0.042 | [5] -0.014 | [6] -0.022 | [8] 0.028 | [9] 0.018 | [10] -0.139 | [11] -0.002 | [13] 0.058 | [14] 0.025 | [15] 0.005 | [16] 0.01 | [17] 0.035 | [18] 0.035 | [20] 0.099
active: [7] 0.315

CLCN3 (UniProt P51790)
UniProt P51790, sequence (P51790 whole entry, looked up): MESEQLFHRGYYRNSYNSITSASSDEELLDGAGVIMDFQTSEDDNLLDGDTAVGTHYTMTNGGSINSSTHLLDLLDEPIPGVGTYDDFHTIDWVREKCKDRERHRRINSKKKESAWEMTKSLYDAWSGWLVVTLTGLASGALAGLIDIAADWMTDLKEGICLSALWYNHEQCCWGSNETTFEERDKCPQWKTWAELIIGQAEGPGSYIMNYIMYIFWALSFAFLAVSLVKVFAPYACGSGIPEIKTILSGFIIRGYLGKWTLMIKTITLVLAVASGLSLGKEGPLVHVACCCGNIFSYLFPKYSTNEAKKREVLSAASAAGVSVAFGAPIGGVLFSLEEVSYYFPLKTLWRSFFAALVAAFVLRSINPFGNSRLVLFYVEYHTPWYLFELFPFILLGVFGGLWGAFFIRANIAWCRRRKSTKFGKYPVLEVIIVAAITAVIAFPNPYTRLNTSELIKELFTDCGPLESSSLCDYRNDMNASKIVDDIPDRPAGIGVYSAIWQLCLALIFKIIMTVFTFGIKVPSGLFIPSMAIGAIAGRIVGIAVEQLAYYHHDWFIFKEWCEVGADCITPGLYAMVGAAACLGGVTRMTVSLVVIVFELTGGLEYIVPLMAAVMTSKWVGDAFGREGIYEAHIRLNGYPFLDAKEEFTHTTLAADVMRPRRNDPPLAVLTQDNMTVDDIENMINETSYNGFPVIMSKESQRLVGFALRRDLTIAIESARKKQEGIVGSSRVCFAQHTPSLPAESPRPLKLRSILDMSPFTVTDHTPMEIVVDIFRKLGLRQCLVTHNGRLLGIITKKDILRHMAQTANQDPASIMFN
inactive: [1] -0.03 | [2] -0.012 | [3] -0.042 | [4] -0.024 | [5] -0.194 | [6] 0.05 | [7] 0.003 | [8] 0.005 | [9] -0.043 | [10] 0.029 | [11] 0.004 | [13] 0.014 | [14] -0.09 | [15] -0.017 | [16] -0.106 | [17] -0.008 | [18] 0.033 | [19] -0.004 | [20] 0.13

CLUH (UniProt O75153)
inactive: [1] -0.022 | [2] -0.076 | [3] -0.076 | [4] 0.002 | [5] -0.029 | [6] 0.007 | [7] 0.058 | [8] -0.014 | [9] -0.014 | [10] 0.017 | [11] -0.014 | [13] -0.057 | [14] -0.012 | [15] 0.147 | [16] 0.004 | [17] -0.005 | [18] -0.007 | [19] -0.044 | [20] 0.032

DIAPH1 (UniProt H9KV28)
inactive: [1] -0.039 | [2] 0.032 | [3] 0.036 | [4] 0.012 | [6] 0.054 | [7] 0.213 | [8] -0.012 | [9] 0.026 | [10] -0.005 | [11] 0.003 | [12] 0.087 | [13] -0.047 | [14] -0.039 | [16] 0.199 | [17] 0.049 | [18] 0.099 | [19] -0.171 | [20] 0.158

DNAAF5 (UniProt Q86Y56)
UniProt Q86Y56, sequence (Q86Y56 whole entry, looked up): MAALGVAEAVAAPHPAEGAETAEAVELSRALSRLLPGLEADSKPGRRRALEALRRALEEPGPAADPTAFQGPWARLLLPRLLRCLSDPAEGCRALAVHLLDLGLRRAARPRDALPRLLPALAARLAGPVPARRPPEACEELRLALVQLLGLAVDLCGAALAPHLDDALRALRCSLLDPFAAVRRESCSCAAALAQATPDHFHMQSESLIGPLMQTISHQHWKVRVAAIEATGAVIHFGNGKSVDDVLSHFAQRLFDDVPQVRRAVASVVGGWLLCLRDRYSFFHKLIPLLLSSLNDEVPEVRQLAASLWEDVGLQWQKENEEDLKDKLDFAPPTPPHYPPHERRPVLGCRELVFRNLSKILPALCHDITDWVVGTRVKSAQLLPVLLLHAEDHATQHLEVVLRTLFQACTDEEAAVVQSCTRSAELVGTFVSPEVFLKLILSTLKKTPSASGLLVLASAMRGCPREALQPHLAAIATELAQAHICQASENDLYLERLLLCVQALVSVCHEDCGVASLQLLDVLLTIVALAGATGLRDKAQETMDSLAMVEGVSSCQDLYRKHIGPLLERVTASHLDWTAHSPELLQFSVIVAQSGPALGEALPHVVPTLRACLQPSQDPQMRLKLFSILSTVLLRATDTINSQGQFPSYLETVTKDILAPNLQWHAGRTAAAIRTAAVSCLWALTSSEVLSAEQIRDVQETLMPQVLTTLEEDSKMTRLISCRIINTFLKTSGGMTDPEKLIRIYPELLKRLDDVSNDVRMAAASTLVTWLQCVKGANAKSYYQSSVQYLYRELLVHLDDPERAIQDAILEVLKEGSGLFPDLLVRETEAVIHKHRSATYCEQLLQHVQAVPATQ
inactive: [1] 0.024 | [2] -0.155 | [3] -0.011 | [4] -0.009 | [5] -0.011 | [6] 0.073 | [7] 0.101 | [8] 0.038 | [9] 0.012 | [10] -0.018 | [11] -0.03 | [12] -0.008 | [13] -0.104 | [14] 0.016 | [15] 0.021 | [16] -0.147 | [17] -0.055 | [18] 0.024 | [19] -0.066 | [20] 0.027

CLP1 (UniProt Q92989)
UniProt Q92989, sequence (Q92989 whole entry, looked up): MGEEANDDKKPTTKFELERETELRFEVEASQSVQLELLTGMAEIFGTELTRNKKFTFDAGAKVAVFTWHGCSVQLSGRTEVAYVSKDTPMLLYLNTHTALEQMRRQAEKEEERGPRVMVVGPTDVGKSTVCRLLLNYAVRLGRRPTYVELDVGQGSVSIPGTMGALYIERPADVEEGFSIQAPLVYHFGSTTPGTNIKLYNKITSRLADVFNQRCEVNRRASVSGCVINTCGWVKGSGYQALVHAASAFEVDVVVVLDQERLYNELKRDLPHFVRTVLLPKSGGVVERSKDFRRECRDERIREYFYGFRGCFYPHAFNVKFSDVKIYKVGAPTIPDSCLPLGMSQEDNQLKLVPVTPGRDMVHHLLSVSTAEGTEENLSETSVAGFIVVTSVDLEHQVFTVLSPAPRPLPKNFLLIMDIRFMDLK
inactive: [1] -0.103 | [2] -0.179 | [3] 0.004 | [4] 0.071 | [5] -0.037 | [6] 0.02 | [7] 0.023 | [8] -0.002 | [9] 0.031 | [10] 0.033 | [11] -0.003 | [13] -0.041 | [14] -0.12 | [15] -0.056 | [16] 0.008 | [17] 0.004 | [18] 0.032 | [19] 0.01 | [20] 0.047

DAPK1 isoform 3 (UniProt P53355)
UniProt P53355, sequence (P53355 whole entry, looked up): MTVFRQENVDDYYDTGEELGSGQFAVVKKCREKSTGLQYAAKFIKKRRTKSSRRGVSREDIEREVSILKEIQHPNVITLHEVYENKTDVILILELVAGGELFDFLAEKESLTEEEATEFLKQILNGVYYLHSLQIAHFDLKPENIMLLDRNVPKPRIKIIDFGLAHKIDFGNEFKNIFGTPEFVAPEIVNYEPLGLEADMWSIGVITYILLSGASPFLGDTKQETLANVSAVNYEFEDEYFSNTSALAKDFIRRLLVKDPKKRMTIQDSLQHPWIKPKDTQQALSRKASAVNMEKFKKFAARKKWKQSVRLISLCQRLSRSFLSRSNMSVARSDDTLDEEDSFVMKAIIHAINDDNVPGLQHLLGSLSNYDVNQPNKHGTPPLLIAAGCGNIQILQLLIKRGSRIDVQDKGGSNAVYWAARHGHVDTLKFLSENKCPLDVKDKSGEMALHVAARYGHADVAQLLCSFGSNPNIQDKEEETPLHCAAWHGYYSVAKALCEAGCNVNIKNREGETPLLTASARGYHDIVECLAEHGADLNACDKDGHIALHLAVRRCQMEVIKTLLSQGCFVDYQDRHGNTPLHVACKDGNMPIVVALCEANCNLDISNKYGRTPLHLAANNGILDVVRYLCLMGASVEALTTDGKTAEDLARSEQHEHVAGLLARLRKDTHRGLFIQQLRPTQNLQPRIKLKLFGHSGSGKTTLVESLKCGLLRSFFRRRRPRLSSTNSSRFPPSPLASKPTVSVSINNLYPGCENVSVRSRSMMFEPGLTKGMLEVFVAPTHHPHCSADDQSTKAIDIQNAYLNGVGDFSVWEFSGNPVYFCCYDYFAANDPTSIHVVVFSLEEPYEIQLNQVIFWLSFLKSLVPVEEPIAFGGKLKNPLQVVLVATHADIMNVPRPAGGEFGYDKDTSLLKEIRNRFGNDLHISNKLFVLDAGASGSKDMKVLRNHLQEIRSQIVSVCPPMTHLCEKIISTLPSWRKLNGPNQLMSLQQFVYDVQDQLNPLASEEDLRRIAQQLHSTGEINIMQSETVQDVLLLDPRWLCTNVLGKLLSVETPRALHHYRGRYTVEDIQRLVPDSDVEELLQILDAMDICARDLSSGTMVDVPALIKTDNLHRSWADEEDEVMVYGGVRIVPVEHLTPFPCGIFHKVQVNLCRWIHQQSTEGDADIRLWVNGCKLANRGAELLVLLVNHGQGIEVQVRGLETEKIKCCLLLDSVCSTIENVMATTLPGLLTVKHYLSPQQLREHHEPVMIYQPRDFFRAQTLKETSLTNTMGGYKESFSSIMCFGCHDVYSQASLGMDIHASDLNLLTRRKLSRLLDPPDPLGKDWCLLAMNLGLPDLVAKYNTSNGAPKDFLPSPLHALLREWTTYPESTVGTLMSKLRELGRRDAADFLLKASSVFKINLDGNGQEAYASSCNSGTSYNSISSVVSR
inactive: [1] 0.085 | [2] 0.001 | [3] 0.322 | [4] -0.109 | [5] 0.058 | [8] 0.051 | [9] 0.063 | [10] 0.139 | [11] 0.042 | [13] 0.022 | [14] 0.188 | [15] 0.042 | [16] 0.058 | [18] -0.141 | [20] -0.383

CLASP2 isoform 3 (UniProt O75122)
UniProt O75122, sequence (O75122 whole entry, looked up): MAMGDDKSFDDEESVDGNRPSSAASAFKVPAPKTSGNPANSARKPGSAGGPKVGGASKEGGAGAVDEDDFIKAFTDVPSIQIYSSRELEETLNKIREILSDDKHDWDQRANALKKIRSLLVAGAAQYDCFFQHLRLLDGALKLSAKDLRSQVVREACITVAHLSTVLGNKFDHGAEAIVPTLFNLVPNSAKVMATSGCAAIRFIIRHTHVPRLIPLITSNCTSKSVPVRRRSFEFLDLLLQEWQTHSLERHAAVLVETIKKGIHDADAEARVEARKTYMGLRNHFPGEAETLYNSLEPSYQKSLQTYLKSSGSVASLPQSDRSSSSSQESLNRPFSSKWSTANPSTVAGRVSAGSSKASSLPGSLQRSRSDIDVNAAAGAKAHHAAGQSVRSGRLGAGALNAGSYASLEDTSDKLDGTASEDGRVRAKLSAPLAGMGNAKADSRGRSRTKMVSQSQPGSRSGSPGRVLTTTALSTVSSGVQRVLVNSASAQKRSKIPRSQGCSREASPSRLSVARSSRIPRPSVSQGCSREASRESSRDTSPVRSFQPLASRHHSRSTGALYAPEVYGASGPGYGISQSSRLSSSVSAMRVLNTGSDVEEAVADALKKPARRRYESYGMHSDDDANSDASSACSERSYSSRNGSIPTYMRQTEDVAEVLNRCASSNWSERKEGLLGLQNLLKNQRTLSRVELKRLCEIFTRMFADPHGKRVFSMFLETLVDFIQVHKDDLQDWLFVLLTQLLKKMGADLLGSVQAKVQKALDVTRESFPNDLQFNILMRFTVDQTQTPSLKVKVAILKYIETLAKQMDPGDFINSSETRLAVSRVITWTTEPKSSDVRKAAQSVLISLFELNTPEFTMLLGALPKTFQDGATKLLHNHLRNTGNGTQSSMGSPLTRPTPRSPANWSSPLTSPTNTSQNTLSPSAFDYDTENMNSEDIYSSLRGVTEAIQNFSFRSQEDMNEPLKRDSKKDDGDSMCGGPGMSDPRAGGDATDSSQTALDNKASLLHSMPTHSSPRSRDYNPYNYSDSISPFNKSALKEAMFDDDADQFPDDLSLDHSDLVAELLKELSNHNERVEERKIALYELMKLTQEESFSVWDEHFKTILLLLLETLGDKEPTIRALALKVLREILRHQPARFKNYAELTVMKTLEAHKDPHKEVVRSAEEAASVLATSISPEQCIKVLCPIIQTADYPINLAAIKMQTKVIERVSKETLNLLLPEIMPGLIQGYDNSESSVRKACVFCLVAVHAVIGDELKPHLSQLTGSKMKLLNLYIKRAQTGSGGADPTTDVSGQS
active: [20] 0.247
inactive: [1] -0.151 | [2] -0.103 | [3] 0.007 | [4] -0.051 | [5] -0.003 | [6] 0.035 | [7] -0.008 | [8] 0.032 | [9] 0 | [10] -0.007 | [11] -0.008 | [13] -0.018 | [14] -0.172 | [15] -0.015 | [16] 0.077 | [17] 0.015 | [18] 0.041 | [19] -0.021

DNAJC24 (UniProt Q6P3W2)
UniProt Q6P3W2, sequence (Q6P3W2 whole entry, looked up): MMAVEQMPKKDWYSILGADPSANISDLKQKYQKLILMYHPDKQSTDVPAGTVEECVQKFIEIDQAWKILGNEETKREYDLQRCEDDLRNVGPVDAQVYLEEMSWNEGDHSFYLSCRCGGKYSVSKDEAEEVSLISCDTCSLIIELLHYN
inactive: [1] 0.079 | [2] 0.001 | [3] -0.017 | [4] 0.009 | [5] -0.088 | [6] 0.037 | [7] -0.027 | [8] -0.017 | [9] -0.006 | [10] -0.038 | [11] 0.006 | [13] 0.074 | [14] 0.152 | [15] -0.025 | [16] -0.162 | [17] 0.073 | [18] 0.042 | [20] -0.134

CLPB isoform 2 (UniProt Q9H078)
inactive: [1] 0.065 | [2] -0.075 | [3] 0.031 | [4] 0.086 | [5] -0.049 | [6] 0.025 | [7] -0.053 | [8] 0.001 | [9] -0.036 | [10] 0.034 | [11] -0.034 | [13] -0.03 | [14] 0.024 | [15] -0.015 | [16] -0.093 | [17] 0.046 | [18] -0.01 | [19] -0.072 | [20] 0.039

DENND1B (UniProt Q6P3S1)
inactive: [1] 0.074 | [2] 0.152 | [3] -0.105 | [4] 0.099 | [5] 0.023 | [8] -0.146 | [9] -0.226 | [10] -0.102 | [11] 0.1 | [12] 0.096 | [13] -0.019 | [14] 0.003 | [15] -0.08 | [16] -0.194 | [18] -0.072 | [19] 0.154 | [20] -0.03

DHX32 (UniProt Q7L7V1)
inactive: [1] 0.019 | [2] 0.027 | [3] 0.044 | [4] -0.043 | [6] 0.062 | [7] 0.048 | [8] 0.017 | [10] 0.02 | [13] -0.03 | [14] -0.013 | [16] -0.01 | [17] 0.108 | [18] 0.012 | [20] -0.077

DCUN1D4 isoform 3 (UniProt Q92564)
inactive: [1] -0.276 | [2] 0.081 | [3] 0.003 | [4] 0.014 | [5] 0.035 | [6] 0.034 | [7] 0.131 | [8] 0.055 | [9] -0.043 | [10] -0.049 | [11] 0.072 | [12] 0.046 | [13] -0.02 | [14] 0.001 | [15] 0.02 | [16] -0.104 | [17] -0.009 | [18] 0.004 | [19] -0.003 | [20] -0.039

DHRS1 (UniProt Q96LJ7)
inactive: [1] -0.057 | [2] 0.02 | [3] 0.188 | [4] -0.238 | [5] -0.012 | [6] 0.164 | [7] -0.102 | [8] 0.059 | [9] 0.028 | [10] -0.075 | [11] -0.138 | [12] -0.089 | [13] -0.014 | [14] -0.037 | [16] 0.099 | [17] -0.281 | [18] -0.015 | [19] 0.056 | [20] 0.092
active: [15] 0.406
